# From PubChem BioAssay (NCATS)
# Active and inactive are the calls of the source. The call rests on the fitted dose curve; in most records, active means well fitted curve in the direction sought with a large enough effect; inconclusive means small, poorly fitted or top-dose-only effect, or another doubt; inactive means no such curve, though single readings can be large or run the other way.
# Biological target: Guanine nucleotide-binding protein G(i) subunit alpha-1 (Homo sapiens) (UniProt P63096)
# Sequence (P63096 whole entry, looked up): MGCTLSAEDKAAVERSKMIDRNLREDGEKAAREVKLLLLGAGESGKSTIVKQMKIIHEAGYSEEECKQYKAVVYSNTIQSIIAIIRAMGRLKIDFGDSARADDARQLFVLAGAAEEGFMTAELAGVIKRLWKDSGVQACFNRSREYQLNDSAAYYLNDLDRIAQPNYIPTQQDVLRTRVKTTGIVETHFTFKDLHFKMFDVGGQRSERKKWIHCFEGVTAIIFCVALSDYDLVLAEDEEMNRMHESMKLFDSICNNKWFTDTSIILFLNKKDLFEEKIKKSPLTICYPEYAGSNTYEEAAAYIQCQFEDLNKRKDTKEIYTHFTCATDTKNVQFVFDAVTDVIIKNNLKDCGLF
# Assay: qHTS Assay for Inhibitors of RGS12 GoLoco Motif Activity (Green Fluorophore) (AID 879);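 on activity, negative = inhibition: 0% = labeled peptide with Gαi1 and full inhibition = labeled peptide alone without protein; negative values mean loss of peptide binding seen as reduced polarization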
# Conditions: Galphai1/FITC-RGS12 GoLoco peptide, fluorescence polarization; series mostly up to 57.1 µM; activity, negative = inhibition: at the top concentration
# Excerpt: Assay Overview: NIH Molecular Libraries Screening Centers Network [MLSCN] NIH Chemical Genomics Center [NCGC] MLSCN Grant: NS053754-01 Assay Provider: Siderovski, David P, University of North Carolina at Chapel Hill G-protein-coupled receptors (GPCRs) are major targets for drug discovery. The regulator of G-protein signaling (RGS)-protein family has important roles in GPCR signal transduction. RGS proteins contain a conserved RGS-box, which is often accompanied by other signaling regulatory elements. RGS proteins accelerate the deactivation of G proteins to reduce GPCR signaling; however, some also have an effector function and transmit signals. Combining GPCR agonists with RGS inhibitors should potentiate responses, and could markedly increase the agonist's regional specificity. The diversity of RGS proteins with highly localized and dynamically regulated distributions in brain makes them attractive targets for pharmacotherapy of central nervous system disorders. […] A complex of Gai1 and fluorescently labeled G-alpha-binding peptide (the "GoLoco motif") derived from RGS12 is incubated with library members. Inhibitors of the binding are detected by a decrease in the fluorescence polarization (FP) of the fluorophore. Protein was supplied by Prof. David Siderovski, University of North Carolina at Chapel Hill.
# Assay Protocol: Reagents/Controls: Assay Buffer: 10 mM Tris-HCl, 150 mM NaCl, 0.1 mM GDP (prepared fresh), and 0.05% NP40 at pH 7.5. […] 10 nM FITC labeled peptide/50 nM protein in columns 1, 2, 5 - 48. Titration of unlabeled peptide control ([H][…][NH2], custom synthesized and HPLC-purified by Tufts University Core Facility) from 10 mM, then 1:2 dilution, 16-point in duplicate, pin-transferred to column 2, rows 1 to 32. Column 1 is neutral. FITC-labeled RGS12-GoLoco peptide was custom-synthesized and HPLC-purified by Michael Berne of Tufts University Assay Steps. Four uL of reagents were dispensed to 1536-well Greiner black solid-bottom plates. Compounds and controls (23 nL) were transferred via Kalypsys PinTool. The plates were incubated for 10 min at room temperature, and then read on ViewLux (Perkin-Elmer) High-throughput CCD imager using FITC polarization filter sets for the fluorescein-labeled decapeptide probe.During dispense, reagent bottles were kept submerged into 4 deg C water bath and all liquid lines were covered with aluminum foil to minimize probe and protein degradation. All screening operations were performed on a Kalypsys robotic system (Kalypsys, Inc., San Diego, CA) containing one RX-130 and two RX-90 anthropomorphic robotic arms.
# Potency means the concentration at half of the fitted maximal effect.
Structure (SMILES),"activity, negative = inhibition",Potency
Nc1nnc(-c2cccc(Cl)c2Cl)c(N)n1,-9.8% (inactive),–
CC(C)C(=O)Nc1ccc([N+](=O)[O-])c(C(F)(F)F)c1,-8.47% (inactive),–
Clc1ccccc1C(c1ccccc1)(c1ccccc1)n1ccnc1,-26.5% (inactive),–
CN1CCN(C2=Nc3cc(Cl)ccc3Nc3ccccc32)CC1,-23.6% (inactive),–
OCCN(CCO)c1nc(N2CCCCC2)c2nc(N(CCO)CCO)nc(N3CCCCC3)c2n1,–,10 µM (active)
NCCS(=O)(=O)O,-14.7% (inactive),–
O=C1c2c(O)ccc(O)c2C(=O)c2c(NCCNCCO)ccc(NCCNCCO)c21,-2.98% (inactive),–
OCCN1CCN(CCCN2c3ccccc3Sc3ccc(C(F)(F)F)cc32)CC1,-21.7% (inactive),–
CN1CCC(=C2c3ccccc3CC(=O)c3sccc32)CC1,-16.8% (inactive),–
Cn1cnc2c1c(=O)[nH]c(=O)n2C,2.44% (inactive),–
NC(=O)NO,-16.4% (inactive),–
NCCc1cnc[nH]1,-18.7% (inactive),–
Cn1c(=O)c2[nH]cnc2n(C)c1=O,-9.2% (inactive),–
CN(C)c1nc(N(C)C)nc(N(C)C)n1,-7.5% (inactive),–
COc1ccc(C2CNC(=O)C2)cc1OC1CCCC1 (stereo not given),1.51% (inactive),–
NCCCCCC(=O)O,2.35% (inactive),–
COc1ccc2c(c1)c(CC(=O)O)c(C)n2C(=O)c1ccc(Cl)cc1,4.48% (inactive),–
COc1nc(C)nc(Cl)c1NC1=NCCN1,-6.04% (inactive),–
Fc1ccc([C@@H]2CCNC[C@H]2COc2ccc3c(c2)OCO3)cc1,-24% (inactive),–
Nc1c2c(nc3ccccc13)CCCC2,-15.6% (inactive),–

Structure (SMILES),"activity, negative = inhibition",Potency
N[C@@H](Cc1c[nH]c2ccc(O)cc12)C(=O)O,-10.7% (inactive),–
COc1ccc2[nH]cc(CCNC(C)=O)c2c1,-8.35% (inactive),–
O=c1c(-c2ccc(O)cc2)coc2cc(O)cc(O)c12,-6.62% (inactive),–
O=C(Nc1ccc([N+](=O)[O-])cc1Cl)c1cc(Cl)ccc1O,-11.2% (inactive),–
CCC1(c2ccccc2)C(=O)NCNC1=O,5.72% (inactive),–
COC(=O)Nc1nc2ccc(C(=O)c3cccs3)cc2[nH]1,-5.28% (inactive),–
Clc1ccc2c(c1)C(N1CCNCC1)=Nc1ccccc1O2,-14.7% (inactive),–
CN(C)CCCN1c2ccccc2CCc2ccc(Cl)cc21,-6.8% (inactive),–
CN(C)CCC=C1c2ccccc2C=Cc2ccccc21,-6.43% (inactive),–
CCOC(=O)C(C)(C)Oc1ccc(Cl)cc1,-18.1% (inactive),–
NC12CC3CC(CC(C3)C1)C2,-13.4% (inactive),–
O=C(CCCN1CCC(O)(c2ccc(Cl)cc2)CC1)c1ccc(F)cc1,-10.3% (inactive),–
CN1C(C(=O)Nc2ccccn2)=C(O)c2ccccc2S1(=O)=O,-4.75% (inactive),–
O=c1c(O)c(-c2ccc(O)c(O)c2)oc2cc(O)cc(O)c12,5.46% (inactive),–
COc1cc2c(c(OC)c1OC)-c1ccc(OC)c(=O)cc1[C@@H](NC(C)=O)CC2,3.84% (inactive),–
CN1CCC(=C2c3ccccc3C=Cc3ccccc32)CC1,-19.8% (inactive),–
Cc1cc(C(C)(C)C)c(O)c(C)c1CC1=NCCN1,-5.74% (inactive),–
Cc1cnc(C(=O)NCCc2ccc(S(=O)(=O)NC(=O)NC3CCCCC3)cc2)cn1,7.83% (inactive),–
O=C(c1ccc(F)cc1)C1CCN(CCn2c(=O)[nH]c3ccccc3c2=O)CC1,5.51% (inactive),–
CCCCc1oc2ccccc2c1C(=O)c1cc(I)c(OCCN(CC)CC)c(I)c1,14.6% (inactive),–
